Compounds without any hit were thinned out: in the full panel of roughly 79,000, 15% have a hit. Rule as the data show it: active = growth inhibition above about 70%; inactive = the rest.
Experiments:
[1] = NCI Yeast Anticancer Drug Screen. Data for the rad50 strain (AID 155);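 also: 0% = growth of vehicle-only cultures of the same strain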; conditions: S. cerevisiae rad50 strain growth inhibition; at 50.0 µM; stronger effect = higher value
In short: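 Relative growth inhibition (compound vs vehicle) was measured in yeast with a defined repair-gene alteration.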

[2] = NCI Yeast Anticancer Drug Screen. Data for the mec2-1 strain (AID 157); conditions: S. cerevisiae mec2-1 strain, at 50.0 µM, stronger effect = higher value
In short: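 Mutant yeast (mec2-1) grown with compound; growth inhibition relative to vehicle control reported.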

[3] = NCI Yeast Anticancer Drug Screen. Data for the sgs1 mgt1 strain (AID 161);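 also: 0% = growth of cultures given vehicle only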; conditions: S. cerevisiae sgs1 mgt1 strain, at 50.0 µM, stronger effect = higher value
In short: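 Compounds are added to genetically altered yeast, and growth is compared with cultures given vehicle alone to give percent inhibition.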

[4] = NCI Yeast Anticancer Drug Screen. Data for the cln2 rad14 strain (AID 165);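 also: 0% = growth equal to vehicle treated cultures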; conditions: S. cerevisiae cln2 rad14 strain, at 50.0 µM, stronger effect = higher value
In short: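 Readout is yeast growth inhibition versus vehicle-treated controls, using a strain with cln2 and rad14 alterations exposed to compound.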

[5] = NCI Yeast Anticancer Drug Screen. Data for the bub3 strain (AID 167); conditions: S. cerevisiae bub3 mutant strain, at 50.0 µM, stronger effect = higher value
In short: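 Screening used yeast with an engineered genetic alteration affecting cell cycle control. Compound-exposed cultures were compared with vehicle cultures, and reduced growth was taken as inhibition.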

[6] = NCI Yeast Anticancer Drug Screen. Data for the mlh1 rad18 strain (AID 175); conditions: S. cerevisiae mlh1 rad18 strain growth inhibition; at 50.0 µM; stronger effect = higher value
In short: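 Genetically defined yeast (DNA repair-deficient) exposed to compounds; growth inhibition determined relative to vehicle.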

Measured: growth inhibition

CCCCCCC(=O)NC(O)C(Cl)(Cl)C(C)Cl (stereo unspecified)
inactive: [1] 1.1% | [2] -6.6% | [3] -6.2% | [4] -56.8% | [5] -19.8% | [6] 4.1%

COc1cc(N=Nc2cccc(S(=O)(=O)O)c2)ccc1NC(=O)c1ccc(C(=O)Nc2ccc(N=Nc3cccc(S(=O)(=O)O)c3)cc2OC)cc1
inactive: [1] 3.35% | [2] 17.4% | [3] 23% | [4] -8.2% | [5] -13.8% | [6] 21.2%

OC1CCCSc2ccccc21 (stereo unspecified)
inactive: [1] 19.6% | [2] 1% | [3] -4.8% | [4] 8% | [5] 2.8% | [6] -1.45%

CCOC(=O)c1cn2ccccc2c1C(=O)OCC
inactive: [1] 3.5% | [2] -3.1% | [3] -7.45% | [4] -23.2% | [5] -4.1% | [6] -14.8%

O=c1[nH]nc(-c2ccc(Cl)cc2)c2cc(Cl)c(Cl)cc12
inactive: [1] -6.45% | [2] -11.3% | [3] -10.7% | [4] -57.9% | [5] -5.2% | [6] -20.7%

CC(O)COC(C)COC(C)c1ccccc1 (stereo unspecified)
inactive: [1] 1.6% | [2] 0.3% | [3] -4% | [4] -2.35% | [5] 2.2% | [6] 4.65%

CC(=O)Nc1ccc(S(=O)(=O)SC(F)(F)F)cc1
inactive: [1] 0.8% | [2] 7.25% | [3] 17.4% | [4] 24.7% | [5] 8.85% | [6] 13.7%

O=Cc1c(O)nc[nH]c1=O
inactive: [1] -23.9% | [2] -27.9% | [3] -4.15% | [4] 6.75% | [5] -13.4% | [6] -7.7%

CC(=O)Oc1c(Br)cc(C(=O)c2ccccc2C(=O)c2cc(Br)c(OC(C)=O)c(Br)c2)cc1Br
inactive: [1] 13.9% | [2] 25.5% | [3] 21.6% | [4] -16.3% | [5] 11.9% | [6] 13.7%

Cc1cc(OC(C)C)cc(C)c1C(=O)OCC(C)CN1CCCC1 (stereo unspecified)
inactive: [1] 1.9% | [2] -16.8% | [3] 5.4% | [4] -15.1% | [5] -8.5% | [6] -18.2%

COc1ccc(/C=C2/SC(=Nc3ccccc3)N(NC(=O)Cc3ccccc3)C2=O)c(OC)c1
inactive: [1] -17.9% | [2] -19.3% | [3] 7.45% | [4] -12.8% | [5] -1.85% | [6] 1.9%

O=S(=O)(CSc1ccccc1)c1ccccc1
inactive: [1] -21.9% | [2] -33.1% | [3] -16.6% | [4] -8.35% | [5] -25.6% | [6] -39.1%

Clc1ccc2c(c1)C1Oc3ccc(Cl)cc3C(O2)O1
inactive: [1] -5.5% | [2] -24.5% | [3] 1% | [4] -14.3% | [5] -6.4% | [6] -2.3%

CC(=O)Oc1ccccc1/C=C1/C=C(c2ccccc2)OC1=O
inactive: [1] 6.4% | [2] -7.55% | [3] -0.55% | [4] -39.1% | [5] -16.8% | [6] 0.2%

O=C1Nc2ccccc2/C1=N/N1C(=O)CSC1=S
inactive: [1] 28.6% | [2] 15% | [3] 32.5% | [4] 7.2% | [5] 15.6% | [6] 29.1%

[B-]([C+]1CCCCC1)N1C=CC=CC1
inactive: [1] 1.2% | [2] 1.4% | [3] 15.7% | [4] -4.75% | [5] 4.95% | [6] -2.1%

O=C1CCSCCC(=O)Nc2ccccc2N1
inactive: [1] 3.6% | [2] 0.85% | [3] 16.6% | [4] 20.4% | [5] 17.9% | [6] -65.4%

Cc1ccc(/C=C/c2cc(/C=C/c3ccc(C)cc3)c([N+](=O)[O-])cc2[N+](=O)[O-])cc1
inactive: [1] 23.2% | [2] -15.2% | [3] -2.3% | [4] -61.8% | [5] -1.4% | [6] 1.2%

COc1ccc(S(=O)(=O)N2OC2c2ccccc2)cc1 (stereo unspecified)
inactive: [1] -22.2% | [2] 2.65% | [3] 14.7% | [4] 10% | [5] 1.65% | [6] -6%

Cn1c(Cl)cc2nc3ccccc3n2c1=O
inactive: [1] 10.2% | [2] 19.7% | [3] -1% | [4] -11.3% | [5] 11.2% | [6] 5.4%

O=C1NC(c2cccc3c2OCO3)N=C2Oc3ccccc3C=C12 (stereo unspecified)
inactive: [1] 9.95% | [2] 1.95% | [3] 9.45% | [4] 7.8% | [5] -4.05% | [6] -10.6%
